# In the library only some 4.6% were active in any assay of this set; here they are far more common.
# TIM10 inh = inhibits growth of TIM10 yeast strain. inhibition, % at 10 µM. 1.4% of 330,000 active. S. cerevisiae TIM10 strain growth, BacTiter-Glo luminescence, 24 h;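 active = inhibition of 40% or more at the single tested concentration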;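 note: wild-type TIM10 isogenic control strain grown at permissive 25 °C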
# SKKanGAS inh = blocks kanamycin growth of S. pyogenes SKKanGAS strain | BacTiter-Glo, 6 h | inhibition, % at 7.5 µM | 1.3% of 300,000 active | AID 1662;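 active = mean replicate score, as percent of positive control median, at least 50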;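 note: strain carries kanamycin resistance gene driven by streptokinase promoter and grows in 40 µg/ml kanamycin; loss of luminescence reflects streptokinase promoter inhibition or plain growth inhibition; 0% = median of DMSO wells and 100% = positive control at its reference dose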
# tim23-1 inh = tim23-1 yeast growth inhibition | inhibition, % at 20 µM | 1.3% of 330,000 active | S. cerevisiae tim23-1 growth, BacTiter-Glo luminescence, 24 h | AID 463212;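 active = growth inhibition of the mutant yeast at or above 50%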;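 note: temperature-sensitive mutant grown at 25 °C; plate controls were DMSO-treated mutant yeast for no effect and medium wells lacking yeast for full effect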
# tim10-1 inh = inhibits growth of tim10-1 mutant yeast | 2.2% of 330,000 active | inhibition, % at 20 µM | S. cerevisiae tim10-1 ts strain growth, BacTiter-Glo, 24 h;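 active = inhibition of at least 40%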;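 note: mutant grown at 25 °C; 0% = DMSO wells with yeast and 100% = wells holding no yeast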
# PfHsp90 set2 = inhibits growth of yeast expressing Plasmodium falciparum Hsp90 | AID 504621 | 0.32% of 310,000 active | S. cerevisiae expressing PfHsp90, BacTiter-Glo ATP, 48 h; yeast lacking PDR1 and PDR3 efflux regulators | inhibition, % at 9.4 µM;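 active = every replicate shows inhibition above about 80%, whatever the replicate mean, limit read from the data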;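 note: 0% = DMSO neutral controls and 100% = 20 µM radicicol positive controls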
# NALP3 yeast inh = inhibitors of NALP3 inflammasome in yeast | Yeast reconstituted NLRP3/ASC/caspase-1, beta-gal luminescence, 24 h | inhibition, % at 10 µM | 0.39% of 330,000 active;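 active = inhibition of 50% or more; inactive = inhibition below 50%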;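 note: plate controls were induced DMSO wells for no effect and uninduced yeast grown without galactose for full effect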
# tim10-1 conf = tim10-1 yeast growth inhibition, confirmed; AID 463213; 56% of 7,400 active; S. cerevisiae tim10-1 ts strain growth, BacTiter-Glo, 24 h; shares compounds with tim10-1 inh; inhibition, % at 20 µM;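 active = inhibition of yeast growth at or above a set limit in either of two repeat tests at 20 µM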;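 note: tim10-1 mutant grown at permissive 25 °C to find synthetic lethal compounds; 0% = DMSO yeast wells and 100% = medium wells without yeast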
# An asterisk follows results filed as active; x = not tested or not shown.
SMILES,TIM10 inh,SKKanGAS inh,tim23-1 inh,tim10-1 inh,PfHsp90 set2,NALP3 yeast inh,tim10-1 conf
O=[N+]([O-])c1ccc(Sc2cc[n+]([O-])c3ccccc23)c([N+](=O)[O-])c1,36,-2,39,26,-40,13,x
COC(=O)CNc1nc(Cl)nc(Nc2ccc(C)cc2)n1,5,-8,4,-1,-4,-6,x
Cc1csc(NC(=O)c2nc(-c3ccccc3)n(-c3ccccc3)n2)n1,23,14,48,51*,-9,8,41*
O=C(CNS(=O)(=O)c1c(Cl)cccc1Cl)OCc1csc(-c2ccccc2)n1,14,-19,47,47*,14,-2,32*
CCc1cc2c(SCC#N)ncnc2s1,14,-14,7,11,22,9,x
Cc1cc(O)c(/C=N/OCc2ccc(Cl)cc2Cl)c(=O)o1,19,-7,-1,8,-8,-6,x
O=C(Nc1cc(Cl)cc(Cl)c1)C(NCC1CCCO1)c1ccccc1 (configuration not stated),23,-6,36,45*,24,10,26
CCC(=O)N1c2ccc(S(=O)(=O)CCC(=O)N3CCn4c3nc3ccccc34)cc2CC1C (configuration not stated),17,-3,6,45*,16,-15,29
Cc1ccc(S(=O)(=O)NCc2ccc(C(=O)N3CCc4ccccc4C3)cc2)cc1,28,4,38,47*,-9,11,28
NC(=O)N/N=C/c1c(O)ccc2oc3c(c12)CCCC3,19,10,2,12,-23,10,x
C/C(=N\NC(=O)c1nnn(-c2nonc2N)c1CN(C)c1ccccc1)c1ccccc1O,25,50*,26,62*,-8,21,3
CC(C)CCNC(=O)NC(=O)CSc1nnc(COc2ccccc2Cl)o1,25,5,-15,49*,3,1,13
CC1=C(/C=C/C(C)=C/C=C/C(C)=C/CO)C(C)(C)CCC1,22,5,34,44*,-13,8,15
COc1ccc(OCc2cc(C(=O)NCc3cccc(C)n3)no2)c(Cl)c1,14,29,29,32,-3,14,x
COc1ccccc1CNC(=S)Nc1ccc(F)cc1,16,0,33,48*,-2,-21,1
Cc1cc(C)nc(N(C#N)Cc2cccc3ccccc23)n1,6,10,32,48*,7,14,35*
O=C(N/C(=C\c1ccc(Br)cc1)C(=O)N1CCCC1)c1cccs1,30,11,24,33,-48,3,x
CC1(C)Cc2c(sc(NC(=O)C(=O)N3CCCC3)c2C#N)CO1,15,0,27,41*,15,2,9
CCCCC[C@@H](O)c1cc2ccccc2c(=O)o1,7,x,36,4,5,28,x
COc1ccc(Cn2c(SCC#N)nc3ccc(N4CCOCC4)cc3c2=O)cc1,9,17,17,20,x,4,x
O=S(=O)(c1ccccc1)N1CCN(C(c2ccccc2)c2ccc(OC(F)(F)F)cc2)CC1 (configuration not stated),4,-2,0,14,-7,2,x
Cc1ccc(NC(=O)c2ccc(NS(=O)(=O)c3cccc4cccnc34)cc2)cc1,7,11,1,-7,-26,3,x
CC(Nc1nc(-c2ccccc2F)nc2ccccc12)c1ccccc1 (configuration not stated),37,1,41,37,11,12,x
Cc1ccccc1C(=O)NCC(=O)OC1CCCCC1=O (configuration not stated),-6,-9,5,-3,x,4,x
CN(CC(=O)Nc1ccc(S(=O)(=O)N2CCCC2)cc1)Cc1ccc(Cl)cc1Cl,3,5,33,46*,7,-4,22
SMILES,TIM10 inh,SKKanGAS inh,tim23-1 inh,tim10-1 inh,PfHsp90 set2,NALP3 yeast inh,tim10-1 conf
COc1ccc(-c2cc(C(F)(F)F)nc(S(=O)(=O)CCC(=O)N3CCOCC3)n2)cc1,32,8,17,48*,1,16,30
CCN(CC)CCN(C(=O)c1cc2ccccc2cc1OC)c1nc2ccc(OC)cc2s1,16,-5,38,56*,4,27,24
CC1C[N+](=C2C=C(N3CCOCC3)CC(C)(C)C2)CC(C)O1 (configuration not stated),-4,-1,-15,-4,4,-7,x
CCn1c(=S)sc2c(=O)n(-c3ccccc3)c(SC)nc21,37,12,42,48*,-25,3,49*
O=C(Nc1ccccn1)c1csc2c1CCCC2,21,2,14,44*,8,20,17
Cc1cccc(NC(=S)N2CCN(c3ccc(F)cc3)CC2)c1,9,-8,-17,33,22,-43,x
CN(CC(=O)O/N=C(\N)c1ccc(Br)cc1)S(=O)(=O)c1ccccc1,-4,-14,9,50*,11,28,43*
CCOC(=O)C1CCCN(C2=NC(=O)/C(=C/c3ccc(O)c(OCC)c3)S2)C1 (configuration not stated),28,4,40,46*,6,8,26
Cc1ccc(-n2c(C)cc(C(=O)Cn3nc(C(=O)O)c4ccccc4c3=O)c2C)cc1,16,13,26,42*,22,9,15
Cc1ccc(CSc2nnc(-c3cccc(S(=O)(=O)N4CCOCC4)c3)n2CC(C)C)cc1,20,-1,28,17,4,0,x
Cc1cc(O)c(C(=O)/C=C/c2ccc(C(C)C)cc2)c(=O)o1,31,19,43,43*,-2,21,33*
CC(=O)C[C@H](O)CC(=O)[C@@H]1OC(=O)CCCCCc2ccccc21,12,x,15,15,9,5,x
C=CCN(Cc1cccs1)C(=O)CN1CCN(S(=O)(=O)c2ccc3c(c2)OCCCO3)CC1,17,x,13,10,-6,7,x
Cc1ccc(Sc2ccc([N+](=O)[O-])cc2[N+](=O)[O-])nc1,26,-17,36,40*,-18,26,37*
O=C(CSc1nnc(SCc2ccccc2)s1)NNC(=S)Nc1ccccc1,38,2,33,46*,-4,14,28
O=c1[nH]c(N/N=C\c2ccc3c(c2)OCO3)nc2ccccc12,19,-2,17,40*,28,0,22
CCCc1cc(C(=O)Cc2ccc(C(=O)OCC)o2)c(O)cc1O,14,32,16,45*,-15,13,15
Cc1ccc(NC2C(=O)NC(=O)NC2=O)cc1,x,x,x,x,-1,x,x
O=C1S/C(=C/c2ccc(N3CCOCC3)o2)C(=O)N1Cc1c(F)cccc1Cl,24,-6,29,59*,95*,33,58*

# Screens (PubChem BioAssay)
